Measurements: PubChem BioAssay AID602393 (Broad Institute, 2012)
The whole screen tested about 350,000 compounds, of which about 7,000 (2%) were called active. The list comes from a sample in which actives are over-represented; it also holds similar structures and randomly drawn compounds. Values without a mark were called inactive. Cut-off read from the data, not from the text of the source: active = activation above about 40%; inconclusive = no clear call, values can overlap the other calls; inactive = below that.

Assay: Bmi1 luciferase reporter increase in mESCs, primary screen, esBAF inhibitor project, mouse ES cells, Bmi1 luciferase knock-in, single point (AID 602393);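 note: 0% = median of the plate's neutral control wells and 100% = double that signal; a rise in the Bmi1 reporter signal indicates esBAF inhibition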
Conditions: 24 h, at 12.5 µM, hits give high values, 100% = twice the neutral-well signal

| Compound | reporter increase |
| --- | --- |
| C[C@@H]1CCCCO[C@H](CN(C)C(=O)CCCN(C)C)[C@H](C)CN([C@H](C)CO)C(=O)c2cc(NC(=O)CCC(F)(F)F)ccc2O1 | -8.36% |
| COc1cccc(OC)c1C(=O)Nc1nnc(C(C)C)s1 | 4.44% |
| C[C@@H]1CN([C@@H](C)CO)C(=O)c2cc(-c3ccc(C#N)cc3)cnc2O[C@H]1CN(C)C(=O)CN(C)C | 0.919% |
| O=C(NC1CCCC1)[C@H]1[C@H](CO)[C@H]2Cn3c(ccc(-c4ccccc4F)c3=O)[C@@H]1N2C(=O)CC1CC1 | -2.95% |
| N#Cc1ccc(-c2ccc3c(c2)[C@H]2[C@H](CCN2Cc2ccc4c(c2)OCO4)[C@@H](CO)N3)cc1 | -8.59% |
| O=C(Cc1cccs1)Nc1ccc([N+](=O)[O-])cc1 | 1.47% |
| Cc1ccc(S(=O)(=O)Nc2ccc3c(c2)C(=O)N([C@H](C)CO)C[C@@H](C)[C@H](CN(C)C(=O)Nc2ccc(C(F)(F)F)cc2)OCCCC[C@H](C)O3)cc1 | -0.527% |
| O=c1cc(CN2CCCCCCC2)c2c(ccc3ccccc32)o1 | 2.61% |
| C[C@@H]1CCCCO[C@H](CN(C)S(=O)(=O)c2ccccc2)[C@H](C)CN([C@@H](C)CO)C(=O)c2cc(N(C)C)ccc2O1 | -0.863% |
| Cc1noc(C)c1S(=O)(=O)Nc1ccc2c(c1)C(=O)N([C@H](C)CO)C[C@H](C)[C@H](CN(C)S(=O)(=O)c1cn(C)cn1)OCCCC[C@@H](C)O2 | -2.07% |
| CCCC(=O)Nc1ccc2c(c1)C(=O)N(C)[C@@H]1CC[C@H](CC(=O)Nc3cn(C)nc3C)O[C@H]1CO2 | -3.47% |
| C[C@H](CO)N1C[C@H](C)[C@@H](CN(C)Cc2ccccc2C(F)(F)F)OCc2cn(nn2)CCCC1=O | -1.8% |
| O=S(=O)(Nc1ccc2nc(-c3ccco3)[nH]c2c1)c1ccccc1 | 60.3% (active) |
| O=C(C[C@H]1CC[C@@H]2[C@H](COC[C@@H](O)CN2Cc2cc(F)cc(F)c2)O1)NC1CCC1 | 2.1% |
| CCSc1nsc(NC(=O)Nc2cccc(C(C)=O)c2)n1 | 7.31% |
| C[C@@H]1CN([C@H](C)CO)C(=O)c2cc(-c3cccc(F)c3)cnc2O[C@@H]1CN(C)C | -2.09% |
| Cc1csc(NC(=O)c2ccc(C)s2)n1 | 50.8% (active) |
| O=C(c1cccc(N2CCCC2=O)c1)N1CCOCC1 | -0.631% |
| CNC(=O)c1sc(NCc2ccccc2OC)nc1C | 10% |
| O=C1N=C(N2CCc3ccccc3C2)S/C1=C\c1ccc(O)cc1 | -1.11% |
| COc1ccc(N(CCC(=O)NCCc2ccccc2)S(=O)(=O)c2ccc(C)cc2C)cc1 | 77.9% (active) |
| COCC(=O)NC[C@@H]1[C@@H](c2ccc(C3=CCCC3)cc2)[C@@H](CO)N1C(C)=O | 2.64% |
| COc1cccc(C(NC(C)=O)c2nc(-c3cnc4ccccc4c3)cs2)c1 (stereo not given) | -2.81% |
| COc1ccc(-c2cnc3c(c2)C(=O)N([C@@H](C)CO)C[C@@H](C)[C@H](CN(C)C(=O)C2CCCCC2)O3)cc1 | 2.07% |
| CCC1([N+](=O)[O-])COC(c2ccc(C)cc2)OC1 (stereo not given) | -1.7% |
| Cc1noc(C)c1S(=O)(=O)Nc1ccc2c(c1)C(=O)N([C@@H](C)CO)C[C@@H](C)[C@@H](CN(C)Cc1ccccc1)OCCCC[C@H](C)O2 | -1.71% |
| c1ccc(CCc2ccccn2)cc1 | 16.6% |

| Compound | reporter increase |
| --- | --- |
| O=C(OCc1ccccc1F)c1ccc2c(c1)OCCO2 | 58.2% (active) |
| COc1ccc2cc(C(=O)O)n(CC(=O)c3ccccc3)c2c1 | -1.55% |
| C/C=C/c1ccc([C@H]2[C@@H](CO)N(C(=O)Cc3ccncc3)[C@@H]2CNC(C)=O)cc1 | -0.088% |
| C[C@@H]1CN([C@@H](C)CO)C(=O)c2cc(NS(=O)(=O)c3cn(C)cn3)ccc2O[C@@H](C)CCCCO[C@H]1CN(C)S(=O)(=O)c1cccs1 | -0.192% |
| Clc1ccccc1-c1cc(COc2ccc3ccccc3c2)no1 | 9.3% |
| Cc1ccc2cc(/C=N/Nc3ccc(C(=O)O)cc3)c(Cl)nc2c1 | 63.2% (active) |
| CC(=O)Nc1cccc(-c2cc(NC(C)=O)c3ncc(-c4ccccc4)n3c2)c1 | -27.3% |
| C[C@H](CO)N1C[C@H](C)[C@H](CN(C)C(=O)CCC(F)(F)F)OCCCC[C@H](C)Oc2ccc(NS(=O)(=O)c3ccc(F)cc3)cc2C1=O | -0.446% |
| O=C(Nc1ccc2c(c1)OCCO2)C(C1CC1)N1CCC(Cc2ccccc2)CC1 (stereo not given) | -12.5% |
| COc1ccc(/C=N/Nc2nc(-c3ccc(C)cc3)c(C#N)c(=O)[nH]2)cc1 | -5.86% |
| O=S(=O)(Nc1ccc2nc(N3CCOCC3)sc2c1)c1ccccc1 | 73% (active) |
| O=C(COc1cccnc1[N+](=O)[O-])Nc1ccc(Cl)cc1F | 43.4% (active) |
| C=CCNC(=O)c1ccc2c3n(nc2c1)-c1ccc(C)cc1CO3 | 56.5% (active) |
| COc1ccc(-c2cc(C(=O)NCCCN3CCOCC3)no2)cc1 | -13.5% |
| O=C(Cc1ccccn1)c1ccc(O)cc1O | 7.66% |
| Cc1ccc(S(=O)(=O)c2c(COC(=O)c3cccc(Cl)c3)c(-c3ccccc3)nn2C)cc1 | 12.1% |
| CC1CC(C)CN(CCCNC(=O)c2csc3c2CCCCC3)C1 (stereo not given) | -0.645% |
| O=C(C[C@H]1CC[C@@H](NC(=O)Cc2ccccn2)[C@H](CO)O1)NCCc1ccccc1 | 3.63% |
| CN(c1ccc(C(=O)NCCC2=CCCCC2)cc1)S(C)(=O)=O | -6.11% |
| C[C@H](CO)N1C[C@H](C)[C@@H](CN(C)S(=O)(=O)c2ccc(F)cc2)OCCCC[C@H](C)Oc2ccc(NC(=O)CCCN(C)C)cc2C1=O | -3.29% |
| CCC(=O)N[C@H]1CC[C@@H](CC(=O)NCc2cc(F)cc(F)c2)O[C@@H]1CO | 0.353% |
| COc1cccc(C(=O)Nc2nc3ccc(S(C)(=O)=O)cc3s2)c1 | 50.7% (active) |
| C[C@@H]1CN([C@H](C)CO)S(=O)(=O)c2ccc(C#CCN(C)C)cc2O[C@@H]1CN(C)C(=O)C1CCCCC1 | -0.287% |
| CN(C)C(CNC(=O)c1cc2ccccc2o1)c1ccccc1 (stereo not given) | 7.21% |
| O=C(CSCc1ccc(Cl)cc1)N1CCN(Cc2ccc3c(c2)OCO3)CC1 | -7.9% |
| CCCC(=O)Nc1ccc2c(c1)C(=O)N(C)C[C@H](OC)[C@H](C)CN(CCc1ccccc1)[C@H](C)CO2 | -0.112% |
| C[C@H](O)C#Cc1cnc2c(c1)C(=O)N([C@@H](C)CO)C[C@@H](C)[C@@H](CN(C)C(=O)Cc1ccccn1)O2 | -2.01% |

| Compound | reporter increase |
| --- | --- |
| C[C@@H]1CN([C@@H](C)CO)C(=O)Cc2cc(NC(=O)Nc3ccc4c(c3)OCO4)ccc2O[C@H]1CN(C)S(=O)(=O)c1ccc(F)cc1 | -0.705% |
| CCCc1nc(-c2cc3cc(C)ccc3[nH]c2=O)no1 | -1.25% |
| CO[C@H]1CN(C)C(=O)c2cc(NS(C)(=O)=O)ccc2OC[C@@H](C)N(C(=O)NC(C)C)C[C@@H]1C | -1.56% |
| O=C(CC(O)(C(F)(F)F)C(F)(F)F)Nc1ccc(Cl)c(Cl)c1 | -47.8% |
| CC(C)C(=O)Nc1ccc2c(c1)oc1ccccc12 | 60.1% (active) |
| CCOC(=O)c1cc(-c2sc(NC(=O)c3ccccc3)nc2C)n(-c2ccc(Br)cc2)n1 | 50.4% (active) |
| C[C@@H]1CN([C@@H](C)CO)C(=O)c2cc(NS(=O)(=O)c3ccccc3)ccc2O[C@H]1CN(C)S(=O)(=O)c1ccc(Cl)cc1 | 11.7% |
| CCC(=O)N1CCCCN2[C@H](C1)[C@@H](c1ccc(C#CCOC)cc1)[C@@H]2CO | 3.27% |
| O=C1/C(=C/c2cccs2)CCc2ccccc21 | 56.4% (active) |
| CCC(=O)Nc1ccc2c(c1)OC[C@@H](C)N(Cc1ccccn1)C[C@H](C)[C@@H](OC)CN(C)C2=O | -3.64% |
| CO[C@@H]1CN(C)C(=O)c2cc(NC(=O)Nc3ccc4c(c3)OCO4)ccc2OC[C@@H](C)NC[C@@H]1C | 73.2% (active) |
| O=C(NCc1ccccc1Cl)C1CCCO1 (stereo not given) | -4.1% |
| CC(=O)c1c(C)[nH]c(C(=O)COC(=O)CCOc2ccc(C)cc2)c1C | -8.22% |
| O=C(NCC[C@@H]1CC[C@H](NS(=O)(=O)c2cccc(F)c2)[C@H](CO)O1)c1cnccn1 | -3.13% |
| N#Cc1ccc(C2N=C(c3ccccc3)NO2)cc1 (stereo not given) | 65.2% (active) |
| Cc1ccc(S(=O)(=O)Nc2ccc3c(c2)C(=O)N([C@H](C)CO)C[C@@H](C)[C@H](CN(C)S(=O)(=O)c2cccs2)OCCCC[C@@H](C)O3)cc1 | 5.34% |
| O=C(NNC(=O)c1cc2c(s1)CCCC2)c1ccccc1 | 40.9% (active) |
| CC(=O)N1[C@@H]2Cn3c(ccc(C4=CCCC4)c3=O)[C@H]1[C@@H](C(=O)NC1CCC1)[C@@H]2CO | 1.06% |
| COc1ccc(-n2cnc3cc(NCc4ccco4)ccc32)cc1 | 56.7% (active) |
| CO[C@H]1CN(C)C(=O)c2cc(NC(=O)C3CC3)ccc2OC[C@H](C)N(CC2CCCC2)C[C@@H]1C | -2.34% |
| O=C(CN1CCOCC1)Nc1cccc([N+](=O)[O-])c1 | -2.52% |
| O=C(C1CCC(=O)N(C2CC2)C1)N1CCN(c2ccc(Cl)cc2)CC1 (stereo not given) | -7.88% |
| COCC(=O)Nc1ccc2c(c1)C(=O)N(C)C[C@@H](OC)[C@H](C)CN(C(=O)CC1CC1)[C@H](C)CO2 | 0.458% |
| Cc1ccnc(NC(=O)CNC(=O)c2ccccc2)c1 | 20.5% |
| O=S(=O)(c1ccc(Cl)cc1)c1nc(-c2ccco2)oc1N1CCCCC1 | -5.66% |
| Cn1c(Nc2cccc(Cl)c2)nc2ccccc21 | 53.4% (active) |
